Measured values: PubChem BioAssay (NCATS)
Records with an inconclusive call do not appear. Calls of active or inactive are those of the source. Unless noted, calls follow the shape of the dose curve; as a rule, active = well fitted curve in the direction sought with a large enough effect; inconclusive = small, poorly fitted or top-dose-only effect, or another doubt; inactive = no such curve, though single readings can be large; an effect the other way counts as inactive or inconclusive.

What was measured:
[1] = target: Lysosomal acid glucosylceramidase (Homo sapiens) (UniProt P04062); experiment: Glucocerebrosidase-p2 (AID 348; in the data active = potency below about 10 µM; also: potency is read from the fitted curve at half-maximal effect); conditions: purified GBA, blue fluorogenic substrate, 40 min
Sequence of Lysosomal acid glucosylceramidase (Homo sapiens) (P04062 whole entry, looked up): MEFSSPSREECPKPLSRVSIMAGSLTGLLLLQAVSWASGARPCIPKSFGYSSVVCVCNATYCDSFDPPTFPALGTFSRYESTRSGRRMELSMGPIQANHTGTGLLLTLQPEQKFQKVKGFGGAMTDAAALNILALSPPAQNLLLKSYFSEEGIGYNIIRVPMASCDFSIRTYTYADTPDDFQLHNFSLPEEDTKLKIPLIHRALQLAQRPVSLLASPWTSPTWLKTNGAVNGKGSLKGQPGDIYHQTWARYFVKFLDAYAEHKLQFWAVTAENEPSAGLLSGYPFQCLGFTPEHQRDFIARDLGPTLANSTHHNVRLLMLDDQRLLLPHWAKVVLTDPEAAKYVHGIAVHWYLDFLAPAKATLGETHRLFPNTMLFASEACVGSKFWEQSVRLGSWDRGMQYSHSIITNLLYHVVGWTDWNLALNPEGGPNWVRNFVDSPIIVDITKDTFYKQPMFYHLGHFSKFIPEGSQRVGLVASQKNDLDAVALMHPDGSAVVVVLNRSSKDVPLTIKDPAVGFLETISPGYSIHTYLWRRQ
Procedure, shortened: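 Normal human glucocerebrosidase (0.2 nM) with blue fluorogenic substrate (80 uM final) in citrate/phosphate pH 5.9 with 10mM sodium taurocholate, 0.01% tween-20; 40 min RT, NaOH/glycine stop; fluorescence Ex 365/Em 440; AC50 from a titration from 0.6 nM upwards.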

[2] = AP1 Signaling Pathway (AID 357; active = well fitted curve in either direction with a large enough effect, not every such curve was filed as active;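 also: ME-180 reporter cells stimulated with EGF at its EC50 level; % is scaled to controls: 0 for no effect and ±100 for the full control effect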); conditions: ME-180 AP-1-bla reporter, EGF-induced, beta-lactamase ratio, 5 h; at 7.69 µM (top of the series) unless noted
Procedure, shortened: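 Cells are seeded overnight, exposed to compound titrations and an EC50 level of EGF for 5 hours at 37 °C, then loaded with CCF4 dye for 2.5 hours. Beta-lactamase activity under the AP-1 element is read as a blue/green ratio.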

[3] = NFAT Signaling Pathway (AID 444; active = well fitted curve in either direction with a large enough effect, not every such curve was filed as active;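 also: carbachol stimulus at about its EC50 of 1 µM final; % is scaled to controls: 0 for no effect and ±100 for the full control effect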); conditions: Jurkat NFAT-bla M1, carbachol, beta-lactamase ratio, 5 h; at 7.69 µM (top of the series) unless noted
Procedure, shortened: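 Jurkat cells carrying an NFAT-driven β-lactamase reporter and co-transfected muscarinic M1 receptor were treated with compound plus carbachol (1 uM final, an EC50 level) for 5 h at 37 °C. CCF4 loading followed for 1 h at RT; 460/530 nm ratio gave %activity.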

[4] = Stat Signaling Pathway (AID 446; active = well fitted curve in either direction with a large enough effect, not every such curve was filed as active;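 also: ME-180 cervical cancer cells given 40 pM IL-6 alongside compound; SIE-controlled beta-lactamase reporter measured as 460/530 nm FRET emission ratio; % is scaled to controls: 0 for no effect and ±100 for the full control effect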); conditions: ME-180 (cervical carcinoma) SIE beta-lactamase reporter, IL-6 stimulated, 5 h; at 7.69 µM (top of the series) unless noted
Procedure, shortened: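 Emission at 460 and 530 nm (excitation 405 nm) reports SIE-controlled beta-lactamase in ME-180 cells. Cells received compound with 40 pM IL-6 for 5 hrs at 37 C; data scaled between 300 pM IL-6 and 125 nM JAK-inhibitor controls.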

[5] = target: Glucocorticoid receptor (Homo sapiens) (UniProt P04150); experiment: GR-GFP Redistribution (AID 450;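 active = compounds whose dose series gives a full or clear partial fitted curve of increased nuclear translocation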; also: potency is read from the fitted curve at half-maximal effect); conditions: U2OS GR-GFP nuclear translocation, laser cytometry, 2 h
Sequence of Glucocorticoid receptor (Homo sapiens) (P04150 whole entry, looked up, the tested form may be a part): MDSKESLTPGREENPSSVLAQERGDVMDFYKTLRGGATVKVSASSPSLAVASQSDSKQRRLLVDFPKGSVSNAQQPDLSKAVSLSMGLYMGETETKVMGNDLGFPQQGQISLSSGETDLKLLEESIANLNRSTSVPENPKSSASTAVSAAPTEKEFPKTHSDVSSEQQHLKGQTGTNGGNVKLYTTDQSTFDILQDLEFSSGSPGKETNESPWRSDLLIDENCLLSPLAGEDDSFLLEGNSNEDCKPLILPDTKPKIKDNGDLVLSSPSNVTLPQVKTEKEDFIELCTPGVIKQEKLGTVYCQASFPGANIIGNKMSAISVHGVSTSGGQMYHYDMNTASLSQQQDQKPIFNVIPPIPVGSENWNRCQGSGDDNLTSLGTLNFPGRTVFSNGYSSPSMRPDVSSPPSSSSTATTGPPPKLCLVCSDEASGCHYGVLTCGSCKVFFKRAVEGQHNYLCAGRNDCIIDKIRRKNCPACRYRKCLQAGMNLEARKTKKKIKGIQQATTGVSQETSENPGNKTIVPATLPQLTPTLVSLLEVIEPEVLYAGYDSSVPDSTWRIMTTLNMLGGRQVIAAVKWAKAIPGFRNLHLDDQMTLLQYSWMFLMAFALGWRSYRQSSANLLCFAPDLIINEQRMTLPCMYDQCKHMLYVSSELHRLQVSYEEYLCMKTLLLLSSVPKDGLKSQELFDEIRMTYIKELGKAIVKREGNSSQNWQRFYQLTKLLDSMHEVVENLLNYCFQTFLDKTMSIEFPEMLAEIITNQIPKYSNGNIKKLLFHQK

[6] = target: Glucocorticoid receptor (Homo sapiens) (UniProt P04150); experiment: GR-EFC Redistribution (AID 451; calls by dose curve; also: potency is read from the fitted curve at half-maximal effect); conditions: CHO-K1 GR-EFC translocation, beta-gal luminescence, 2 h
Procedure, shortened: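 CHO-K1 cells stably expressing nuclear-localized β-gal enzyme acceptor and GR fused C-terminally to the enzyme donor fragment; ligand-driven nuclear translocation restores β-gal by complementation. Compounds titrated up to 46 uM final, 2 h at 37 °C; luminescence read.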

[7] = target: Mitogen-activated protein kinase 10 (Mus musculus) (UniProt Q61831); experiment: JNK3 AlphaScreen Assay (AID 530; active = well fitted curve in either direction with a large enough effect, not every such curve was filed as active;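 also: kinase came from lysate of stimulated human HepG2 cells; signal reports phosphorylation of biotinylated GST-cJun 1-79 at Ser73 with 10 µM ATP; % is scaled to controls: 0 for no effect and ±100 for the full control effect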); conditions: JNK3 lysate, c-Jun phosphorylation; series mostly up to 57.1 µM
Procedure, shortened: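 Phosphorylation of biotinylated GST-cJun(1-79) at Ser73 is measured by AlphaScreen proximity luminescence. Enzyme is JNK3 in HepG2 lysates activated with interleukin-1beta and tumor necrosis factor alpha; ATP is 10 uM final.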

[8] = target: 3',5'-cyclic-AMP phosphodiesterase 4B (Homo sapiens) (UniProt Q07343); experiment: qHTS Assay for Inhibitors of PDE-IV (AID 607; active = well fitted activation curve with a large enough effect in the main read-out, with a control signal flat, not every such curve was filed as active; also: % of control where 0% means no effect); conditions: HEK293 ACTOne CNG channel cells, membrane potential fluorescence; series mostly up to 22.9 µM
Sequence of 3',5'-cyclic-AMP phosphodiesterase 4B (Homo sapiens) (Q07343 whole entry, looked up): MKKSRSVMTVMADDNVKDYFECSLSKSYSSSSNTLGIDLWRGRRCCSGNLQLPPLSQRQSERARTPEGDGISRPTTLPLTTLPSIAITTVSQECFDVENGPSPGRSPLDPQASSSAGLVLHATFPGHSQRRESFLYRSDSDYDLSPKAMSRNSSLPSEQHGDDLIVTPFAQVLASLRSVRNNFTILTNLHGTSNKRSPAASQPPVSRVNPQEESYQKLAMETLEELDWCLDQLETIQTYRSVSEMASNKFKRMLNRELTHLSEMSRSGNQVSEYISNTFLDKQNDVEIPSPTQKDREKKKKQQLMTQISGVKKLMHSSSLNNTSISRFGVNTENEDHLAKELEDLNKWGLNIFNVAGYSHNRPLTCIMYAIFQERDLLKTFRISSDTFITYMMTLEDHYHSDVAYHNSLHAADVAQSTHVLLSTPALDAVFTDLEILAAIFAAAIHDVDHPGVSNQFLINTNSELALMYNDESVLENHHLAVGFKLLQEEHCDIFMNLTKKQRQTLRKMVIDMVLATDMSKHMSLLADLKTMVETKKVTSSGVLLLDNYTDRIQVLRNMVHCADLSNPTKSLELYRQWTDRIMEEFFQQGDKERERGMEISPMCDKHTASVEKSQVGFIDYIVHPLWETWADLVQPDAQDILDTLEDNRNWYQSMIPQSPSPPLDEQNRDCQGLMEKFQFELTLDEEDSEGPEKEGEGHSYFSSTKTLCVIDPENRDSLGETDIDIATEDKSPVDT
Procedure, shortened: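 The readout is membrane depolarisation from a cAMP-sensing CNG channel, detected with a potential dye at ex 535/em 590. Cells were HEK293-derived (endogenous PDE-IV) at 1000 cells/well, titrated up to 22.9 uM final.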

[9] = qHTS Assay for Lipid Storage Modulators (AID 1519; calls by dose curve); conditions: Drosophila S3 cells, BODIPY lipid droplet/cell ratio, laser cytometry, cells loaded with oleic acid; for activity change, negative = inhibition: at 57.5 µM (top of the series)
Procedure, shortened: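 Cells seeded at 5,000 per well were treated with compounds over a concentration series and loaded with oleic acid (400 uM, as added). Lipid droplet fluorescence (488 nm excitation, 500-530 nm channel) was read by laser-scanning cytometry and normalized to 20 uM Triacsin C.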

[10] = target: Dual specificity protein kinase CLK4 (Homo sapiens) (UniProt Q9HAZ1); experiment: qHTS Assay for Inhibitors of CDC-like Kinase 4 (Kinase-Glo Assay) (AID 1770); conditions: recombinant Clk4, Kinase-Glo ATP depletion luminescence; series mostly up to 66.7 µM; also: nearly all actives have a fitted effect of over 65% in size; also: potency is read from the fitted curve at half-maximal effect
Sequence of Dual specificity protein kinase CLK4 (Homo sapiens) (Q9HAZ1 whole entry, looked up): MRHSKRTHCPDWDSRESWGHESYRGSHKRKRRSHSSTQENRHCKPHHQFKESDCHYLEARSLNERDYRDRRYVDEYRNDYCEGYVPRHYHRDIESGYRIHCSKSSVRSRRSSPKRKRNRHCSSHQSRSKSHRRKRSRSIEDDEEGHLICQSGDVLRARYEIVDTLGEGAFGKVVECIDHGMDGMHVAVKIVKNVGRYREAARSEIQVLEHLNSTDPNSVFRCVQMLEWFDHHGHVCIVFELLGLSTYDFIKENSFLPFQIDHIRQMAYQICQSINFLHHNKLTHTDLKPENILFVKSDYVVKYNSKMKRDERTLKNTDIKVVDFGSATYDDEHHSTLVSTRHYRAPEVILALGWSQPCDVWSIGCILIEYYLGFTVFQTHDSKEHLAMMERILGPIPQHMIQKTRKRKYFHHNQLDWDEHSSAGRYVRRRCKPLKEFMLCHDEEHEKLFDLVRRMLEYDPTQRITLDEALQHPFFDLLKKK
Procedure, shortened: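 Recombinant human Clk4 (25 nM) phosphorylated RS repeat peptide (100 uM) with 1 uM ATP in Tris pH 7.5/MgCl2/EGTA/DTT/Triton buffer for 4.5 h at room temperature. Residual ATP was quantified by Kinase-Glo luciferase luminescence.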

[11] = target: Dual specificity protein kinase CLK4 (Homo sapiens) (UniProt Q9HAZ1); experiment: qHTS Assay for Inhibitors of CDC-like Kinase 4 (ADP-Glo Assay) (AID 1771); conditions: recombinant CLK4, ADP-Glo luminescence; series mostly up to 80 µM; also: nearly all actives have a fitted effect of over 70% in size; also: potency is read from the fitted curve at half-maximal effect
Procedure, shortened: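 Compounds are pin-transferred onto substrate mix (100 uM RS peptide, 1 uM ATP), then 25 nM Clk4 is added. After 1 hr at room temperature, ADP-Glo reagent runs 45 min, detection reagent 30 min, then luminescence is read.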

[12] = target: Dual specificity protein kinase CLK4 (Homo sapiens) (UniProt Q9HAZ1); experiment: qHTS Assay for Inhibitors of CDC-like Kinase 4 (ADP-FP Assay) (AID 1795); conditions: Transcreener ADP fluorescence polarization; series mostly up to 50 µM; also: nearly all actives have a fitted effect of over 60% in size; also: potency is read from the fitted curve at half-maximal effect
Procedure, shortened: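 Recombinant human Clk4 (6.25 nM) phosphorylated RS repeat peptide (100 uM) with 1 uM ATP in Tris pH 7.5/MgCl2/EGTA/DTT/Triton buffer for one hour. ADP was quantified by Transcreener competitive fluorescence polarization against an ADP calibration curve.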

[13] = target: Ubiquitin carboxyl-terminal hydrolase 1 (Homo sapiens) (UniProt O94782); experiment: Inhibitors of USP1/UAF1: Pilot qHTS (AID 504865); conditions: purified USP1/UAF1, Ub-rhodamine cleavage fluorescence; series mostly up to 54.9 µM;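 also: rhodamine fluorescence freed from ubiquitin-rhodamine substrate followed over time; top concentration of the series differs between compounds; % is scaled to controls: 0 for no effect and ±100 for the full control effect; nearly all actives have a fitted effect of over 35% in size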
Sequence of Ubiquitin carboxyl-terminal hydrolase 1 (Homo sapiens) (O94782 whole entry, looked up): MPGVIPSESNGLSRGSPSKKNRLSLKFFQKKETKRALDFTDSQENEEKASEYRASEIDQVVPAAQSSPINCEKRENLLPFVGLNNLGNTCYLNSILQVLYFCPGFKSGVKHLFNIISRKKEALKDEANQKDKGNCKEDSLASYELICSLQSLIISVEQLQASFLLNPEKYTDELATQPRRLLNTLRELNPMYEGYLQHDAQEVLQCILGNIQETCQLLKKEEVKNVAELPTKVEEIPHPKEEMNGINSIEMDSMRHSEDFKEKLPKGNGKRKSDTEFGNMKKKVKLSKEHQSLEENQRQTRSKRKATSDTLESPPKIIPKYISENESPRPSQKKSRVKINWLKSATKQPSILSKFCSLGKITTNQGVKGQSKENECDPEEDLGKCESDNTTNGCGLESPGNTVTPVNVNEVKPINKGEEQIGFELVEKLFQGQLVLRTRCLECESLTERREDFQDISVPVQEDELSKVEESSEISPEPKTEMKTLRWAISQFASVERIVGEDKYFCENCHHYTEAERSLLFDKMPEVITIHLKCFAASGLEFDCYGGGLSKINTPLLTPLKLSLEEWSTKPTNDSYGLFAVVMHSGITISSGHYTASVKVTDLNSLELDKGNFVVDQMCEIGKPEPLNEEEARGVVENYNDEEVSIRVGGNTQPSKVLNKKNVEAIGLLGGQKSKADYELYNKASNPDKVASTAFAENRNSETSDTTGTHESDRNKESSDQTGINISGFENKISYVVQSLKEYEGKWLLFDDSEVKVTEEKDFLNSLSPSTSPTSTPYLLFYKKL
Procedure, shortened: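 USP1/UAF1 complex (1nM) preincubated with compound 15 min at room temperature, then Ub-Rho substrate (150nM final) added. Fluorescence read kinetically at 480/540 nm, 6 reads every 60 seconds. Buffer: 50mM HEPES pH 7.8, 0.5mM EDTA, 0.1 mg/ml BSA, 1mM TCEP, 0.01% Tween-20.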

[14] = Primary qHTS for small molecule stabilizers of the endoplasmic reticulum resident proteome: Secreted ER Calcium Modulated Protein (SERCaMP) assay (AID 1508630); conditions: SH-SY5Y GLuc-SERCaMP (Gaussia luciferase released on ER calcium loss) secretion, thapsigargin, luminescence; series mostly up to 38.4 µM; also: % is scaled to controls: 0 for no effect and ±100 for the full control effect
Procedure, shortened: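 The SH-SY5Y reporter protocol was run at 3 concentrations up to 38.3 uM (primary) or 11 concentrations (follow-up): 16 h compound, 100 nM thapsigargin for 4 h, then extracellular luciferase luminescence.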

[15] = target: Cytochrome P450 3A4 (Homo sapiens) (UniProt P08684); experiment: qHTS Assay for Activators of Cytochrome P450 3A4 (AID 885); conditions: recombinant CYP3A4, Luciferin-PPXE luminescence, 60 min; series mostly up to 57.1 µM; also: nearly all actives have a fitted effect of over 65% in size
Sequence of Cytochrome P450 3A4 (Homo sapiens) (P08684 whole entry, looked up): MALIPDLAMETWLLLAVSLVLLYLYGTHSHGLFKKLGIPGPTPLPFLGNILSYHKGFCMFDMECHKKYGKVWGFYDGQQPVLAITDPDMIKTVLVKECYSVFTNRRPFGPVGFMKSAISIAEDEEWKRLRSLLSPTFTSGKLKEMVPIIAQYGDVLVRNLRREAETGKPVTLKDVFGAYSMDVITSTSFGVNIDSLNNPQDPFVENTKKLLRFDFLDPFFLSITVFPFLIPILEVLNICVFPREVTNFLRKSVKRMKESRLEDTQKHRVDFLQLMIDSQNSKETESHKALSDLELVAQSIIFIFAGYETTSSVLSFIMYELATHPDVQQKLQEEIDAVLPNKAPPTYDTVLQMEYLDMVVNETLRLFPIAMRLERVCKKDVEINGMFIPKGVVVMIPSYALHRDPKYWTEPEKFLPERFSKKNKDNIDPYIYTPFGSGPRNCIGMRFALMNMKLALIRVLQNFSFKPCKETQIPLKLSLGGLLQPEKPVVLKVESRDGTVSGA
Procedure, shortened: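 Activators are scored by enhanced luminescence from CYP3A4 conversion of luciferin-PPXE (25uM, equal to KM) to luciferin, after 60 min at RT with an NADPH-regenerating system.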

[16] = target: Cytochrome P450 1A2 (Homo sapiens) (UniProt P05177); experiment: p450-cyp1a2 (AID 410; calls by dose curve; also: potency is read from the fitted curve at half-maximal effect); conditions: recombinant CYP1A2, luciferin-ME demethylation, luminescence; series mostly up to 57 µM
Sequence of Cytochrome P450 1A2 (Homo sapiens) (P05177 whole entry, looked up): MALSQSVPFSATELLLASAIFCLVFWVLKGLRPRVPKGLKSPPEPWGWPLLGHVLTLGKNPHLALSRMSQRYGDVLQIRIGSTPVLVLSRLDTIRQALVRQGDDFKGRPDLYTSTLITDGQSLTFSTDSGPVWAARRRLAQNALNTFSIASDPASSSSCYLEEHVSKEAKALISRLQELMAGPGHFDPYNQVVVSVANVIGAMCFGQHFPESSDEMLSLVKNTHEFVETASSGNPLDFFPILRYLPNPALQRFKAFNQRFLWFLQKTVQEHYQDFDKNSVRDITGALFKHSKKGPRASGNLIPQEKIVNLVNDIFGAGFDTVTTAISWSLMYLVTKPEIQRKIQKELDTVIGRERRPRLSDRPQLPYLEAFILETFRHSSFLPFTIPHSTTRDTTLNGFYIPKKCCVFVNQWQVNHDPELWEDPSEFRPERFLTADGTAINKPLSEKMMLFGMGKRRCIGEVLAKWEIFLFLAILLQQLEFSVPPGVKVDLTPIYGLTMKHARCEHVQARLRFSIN
Procedure, shortened: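 O-Demethylation of luciferin 6' methyl ether by human CYP1A2 is monitored as luciferase luminescence. Substrate sits at Km (100uM); enzyme is 20nM. Values are scaled to 57 uM furafylline as maximal inhibition.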

[17] = measured here: cell count channel max response
[18] = measured here: lipid channel max response

Row | Structure (SMILES) | Potency [1] | activity change, negative = inhibition [2] | activity change, negative = inhibition [3] | activity, negative = inhibition [4] | Potency [5] | Potency [6] | outcome [7] | Potency [8] | activity change, negative = inhibition [9] | max response [9, 17] | max response [9, 18] | Potency [10] | Potency [11] | Potency [12] | Potency [13] | Potency [14] | Potency [15] | Potency [16]
1 | CN(C)C(=O)c1ccc(-c2cncnc2NC2CCNCC2)cc1 | > 11.4 µM (inactive) | 7.68% (inactive) | 9.18% (inactive) | 15.4% (inactive) | > 46 µM (inactive) | > 46 µM (inactive) | inactive | inactive | 3.5% (inactive) | 11.8% | 12.7% | inactive | inactive | inactive | inactive | inactive |  | 
2 | Cc1noc(C)c1-c1cncnc1NCCN1CCOCC1 | > 11.4 µM (inactive) | 4.2% (inactive) | -5.64% (inactive) | -2.23% (inactive) | > 46 µM (inactive) | > 46 µM (inactive) | inactive | inactive | 3.95% (inactive) | 12.2% | 14.6% | inactive | inactive | inactive | inactive | inactive | inactive | 
3 | CNc1ncncc1-c1c(C)noc1C | > 11.4 µM (inactive) | -14.2% (inactive) | -0.793% (inactive) | 11.7% (inactive) | > 46 µM (inactive) | > 46 µM (inactive) | inactive | inactive | 7.32% (inactive) | 37% | 45.6% | inactive | inactive | inactive | inactive | inactive |  | 
4 | COc1cccc(Cn2c(=O)c(-c3ccc(F)cc3)nc3cnc(OC)nc32)c1 | > 11.4 µM (inactive) | -1.52% (inactive) | -0.296% (inactive) | 6.3% (inactive) | > 9.22 µM (inactive) | > 46 µM (inactive) | inactive | inactive | 7.13% (inactive) | 25.9% | 31.8% | inactive | inactive | inactive | inactive | inactive |  | 
5 | CCNc1ncc2nc(-c3ccc(Cl)cc3)c(=O)n(CCC#N)c2n1 | > 11.4 µM (inactive) | 8.5% (inactive) | -14.8% (inactive) | 14.5% (inactive) | > 9.22 µM (inactive) | > 46 µM (inactive) | inactive | inactive | 8.4% (inactive) | 15.3% | 24.2% | inactive | inactive | inactive | inactive | inactive |  | 
6 | CN(C)c1ncnc2ccc(-c3cccnc3)cc12 | > 11.4 µM (inactive) | -15% (inactive) |  |  | > 46 µM (inactive) | > 46 µM (inactive) | inactive | inactive | 3.37% (inactive) | 4.52% | 7.15% | 7.94 µM (active) | 7.08 µM (active) | 12.6 µM (active) |  | inactive | inactive | 0.2 µM (active)
7 | Cc1noc(C)c1-c1cc(NCCN2CCOCC2)ncn1 | > 11.4 µM (inactive) | 27.9% (inactive) | 20.1% (inactive) | 0.606% (inactive) | > 46 µM (inactive) | > 46 µM (inactive) | inactive | inactive | 6.08% (inactive) | 23.5% | 29.1% | 25.1 µM (active) | 22.4 µM (active) | inactive | inactive | inactive |  | 
8 | c1ccc(CNc2cc(-c3cccnc3)ncn2)cc1 | > 11.4 µM (inactive) | 1.27% (inactive) | 15.4% (inactive) | 14.9% (inactive) | > 46 µM (inactive) | > 46 µM (inactive) | inactive |  | 7.56% (inactive) | 11.5% | 21.7% | 10 µM (active) | 4.47 µM (active) | 5.01 µM (active) | inactive | inactive |  | 
9 | COc1ccc(-c2nc3cnc(Nc4cccc(OC)c4)nc3n(C[C@H]3CCCO3)c2=O)cc1 | > 11.4 µM (inactive) | -24.6% (inactive) | -19.9% (inactive) | 16.7% (inactive) | > 9.22 µM (inactive) | > 46 µM (inactive) | inactive | inactive | -4.84% (inactive) | -7.08% | -12.2% | inactive | inactive | inactive | inactive | inactive | inactive | 
10 | Cc1nc2cnc(N3CCOCC3)nc2n(C)c1=O | > 11.4 µM (inactive) | -9.18% (inactive) | 3.85% (inactive) | -2.49% (inactive) | > 9.22 µM (inactive) | > 46 µM (inactive) | inactive | inactive | 4.73% (inactive) | 11.2% | 13.5% | inactive | inactive | inactive | inactive | inactive |  | 
11 | c1nc(N2CCNCC2)c2cc(-c3ccoc3)ccc2n1 | > 11.4 µM (inactive) | -10.9% (inactive) | 9.12% (inactive) | -4.93% (inactive) | > 46 µM (inactive) | > 46 µM (inactive) | inactive | inactive | 3.07% (inactive) | 29.3% | 29.5% | 1.58 µM (active) | 3.16 µM (active) | 0.708 µM (active) | inactive | inactive |  | 
